# Measurements reported in the supplement of paper PMC7411054.
# Tested on: HepG2-TP53BP1-CLTA
# Experiment: lowest phenotypically active concentration; higher = less potent
# Details: treatment time: 24 h
# Outline: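 Fifteen reporter lines derived from A549, HepG2 and WPMY1 cells by gene editing, carrying BFP for segmentation plus GFP and RFP/FusionRed markers, were exposed to 0.3, 1, 3 or 9 µM for 24 h in four wells each and imaged live. Live-cell features from each well were normalised to solvent control wells. A well set counted as deviating when ≥3 of 4 wells lay beyond the 95th percentile of control Euclidean distances, and as reproducible when the median replicate Pearson correlation exceeded the 95th percentile of non-replicates. Phenotypic activity was assigned only when both criteria were met.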
row,SMILES,lowest phenotypically active concentration
1,O=c1[nH]cc(F)c(=O)[nH]1 [5-Fluorouracil],3 µM
2,CC[C@H](C)[C@H](NC(=O)OCc1ccccc1)C(=O)N[C@@H](CCC(=O)OC(C)(C)C)C(=O)N[C@@H](C)C(=O)N[C@H](C=O)CC(C)C,≤ 0.3 µM
3,CCN1CCN(C(c2cccnc2)c2cc(Cl)c3cccnc3c2O)CC1 (centres undefined),9 µM
4,CCOc1cc(N2CCC(O)CC2)ccc1Nc1ncc2c(n1)N(C)c1ccccc1C(=O)N2C,9 µM
5,Cc1c2oc3c(C)ccc(C(=O)NC4C(=O)NC(C(C)C)C(=O)N5CCCC5C(=O)N(C)CC(=O)N(C)C(C(C)C)C(=O)OC4C)c3nc-2c(C(=O)NC2C(=O)NC(C(C)C)C(=O)N3CCCC3C(=O)N(C)CC(=O)N(C)C(C(C)C)C(=O)OC2C)c(N)c1=O (centres undefined) [Actinomycin D],≤ 0.3 µM
6,N#Cc1c(NC(=O)c2cccc3ccccc23)sc2c1CCCC2,≤ 0.3 µM
7,COc1ccc2c(Oc3ccc(NC(=O)c4c(C)n(CC(C)(C)O)n(-c5ccccc5)c4=O)nc3)ccnc2c1,9 µM
8,CN1C/C(=C/c2ccc(B(O)O)cc2)C(=O)/C(=C/c2ccc(B(O)O)cc2)C1,9 µM
9,Nc1ccn([C@@H]2O[C@H](CO)[C@@H](O)C2(F)F)c(=O)n1 [gemcitabine],≤ 0.3 µM
10,Cc1nc(NC(=O)N2CCC[C@H]2C(N)=O)sc1-c1ccnc(C(C)(C)C(F)(F)F)c1 [alpelisib],9 µM
11,CCN(CC)CCCC(C)Nc1ccnc2cc(Cl)ccc12 (centres undefined) [chloroquine],9 µM
12,O=c1cc(-c2cccc3c2Sc2ccccc2S3)oc(N2CCOCC2)c1,9 µM
13,CC(C)CCN1c2nc(Nc3cc(F)c(O)c(F)c3)ncc2N(C)C(=O)C1C (centres undefined),3 µM
14,Nc1cc(C(F)(F)F)c(-c2cc(N3CCOCC3)nc(N3CCOCC3)n2)cn1 [buparlisib],3 µM
15,COc1cc([C@@H]2c3cc4c(cc3[C@@H](O[C@@H]3O[C@@H]5CO[C@@H](C)O[C@H]5[C@H](O)[C@H]3O)[C@H]3COC(=O)[C@H]23)OCO4)cc(OC)c1O [etoposide],≤ 0.3 µM
16,CCN1CCN(c2cc(-c3ccc(F)cc3)c3c(n2)CCCCCC3)CC1 [blonanserin],3 µM
17,COc1cc2c(NC3CCN(C(C)C)CC3)nc(C3CCCCC3)nc2cc1OCCCN1CCCC1,1 µM
18,COc1cc2ncn(-c3cc(OCc4ccccc4C(F)(F)F)c(C(N)=O)s3)c2cc1OC,≤ 0.3 µM
19,Cc1nc(NC(=O)N2CCC[C@H]2C(N)=O)sc1-c1csc(C(C)(C)C)n1,3 µM
